Measurements: PubChem BioAssay AID1159580 (chemical genetic matrix, 2015)
Hit rate of the full screen: of about 5,500 compounds, about 2,000 (36%) were called active. Roughly 18% stayed inconclusive and do not appear here. Cut-off read from the data, not from the text of the source: active = normalized growth mostly below about 0.91 (no sharp cut-off); inconclusive = no clear call, values can overlap the other calls; inactive = mostly above about 0.92. This is one part of the list.

Experiment: chemical genetic growth profiling, strain panel (AID 1159580);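 note: tested at 20 µM; growth read once vehicle control cultures reached saturation at 30 °C; 1 = growth at the plate median or of vehicle wells; lower values mean less growth of the strain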
Conditions: growth OD

Measured: normalized growth

CN1C2CC3C[C@H]1C(O3)C2O (some centres undefined)
inactive: S. cerevisiae deletion strains, locus YAL021C, strain ccr4, active compounds read low 1.01 | S. cerevisiae deletion strains, locus YAL026C, strain drs2, active compounds read low 1.02 | S. cerevisiae deletion strains, locus YAL030W, strain snc1, active compounds read low 0.982 | S. cerevisiae deletion strains, locus YBL061C, strain skt5, active compounds read low 1.02 | S. cerevisiae deletion strains, locus YBR009C, strain hhf1, active compounds read low 1.03 | S. cerevisiae deletion strains, locus YBR021W, strain FUR4, active compounds read low 0.99 | S. cerevisiae deletion strains, locus YBR023C, strain chs3, active compounds read low 1.02 | S. cerevisiae deletion strains, locus YBR171W, strain sec66, active compounds read low 1.03 | S. cerevisiae deletion strains, locus YBR229C, strain ROT2, active compounds read low 1.01 | S. cerevisiae deletion strains, locus YBR231C, strain swc5, active compounds read low 1.01 | S. cerevisiae deletion strains, locus YBR279W, strain paf1, active compounds read low 1.01 | S. cerevisiae deletion strains, locus YCL011C, strain gbp2, active compounds read low 1.02 | S. cerevisiae deletion strains, locus YCL016C, strain dcc1, active compounds read low 1.02 | S. cerevisiae deletion strains, locus YCL029C, strain bik1, active compounds read low 1.04 | S. cerevisiae deletion strains, locus YCL061C, strain MRC1, active compounds read low 1.01 | S. cerevisiae deletion strains, locus YCL069W, strain vba3, active compounds read low 1.01 | S. cerevisiae deletion strains, locus YCR088W, strain abp1, active compounds read low 1.02 | S. cerevisiae deletion strains, locus YDL005C, strain med2, active compounds read low 1.02 | S. cerevisiae deletion strains, locus YDL035C, strain GPR1, active compounds read low 1.02 | S. cerevisiae deletion strains, locus YDL040C, strain nat1, active compounds read low 0.997 | S. cerevisiae deletion strains, locus YDL074C, strain BRE1, active compounds read low 1.04 | S. cerevisiae deletion strains, locus YDL101C, strain DUN1, active compounds read low 1.01 | S. cerevisiae deletion strains, locus YDL185W, strain tfp1, active compounds read low 1.04 | S. cerevisiae deletion strains, locus YDL192W, strain arf1, active compounds read low 1.04 | S. cerevisiae deletion strains, locus YDR001C, strain nth1, active compounds read low 1.02 | S. cerevisiae deletion strains, locus YDR069C, strain doa4, active compounds read low 0.971 | S. cerevisiae deletion strains, locus YDR101C, strain arx1, active compounds read low 1.03 | S. cerevisiae deletion strains, locus YDR137W, strain rgp1, active compounds read low 1.02 | S. cerevisiae deletion strains, locus YDR159W, strain sac3, active compounds read low 0.964 | S. cerevisiae deletion strains, locus YDR162C, strain NBP2, active compounds read low 1.01 | S. cerevisiae deletion strains, locus YDR195W, strain ref2 0.995 | S. cerevisiae deletion strains, locus YDR297W, strain sur2, active compounds read low 0.958 | S. cerevisiae deletion strains, locus YDR318W, strain mcm21, active compounds read low 1.03 | S. cerevisiae deletion strains, locus YDR334W, strain swr1, active compounds read low 1.02 | S. cerevisiae deletion strains, locus YDR335W, strain msn5, active compounds read low 0.982 | S. cerevisiae deletion strains, locus YDR388W, active compounds read low 1.03 | S. cerevisiae deletion strains, locus YDR392W, strain spt3, active compounds read low 0.985 | S. cerevisiae deletion strains, locus YDR502C, strain sam2, active compounds read low 1.02 | S. cerevisiae deletion strains, locus YEL003W, strain gim4, active compounds read low 1.02 | S. cerevisiae deletion strains, locus YEL037C, strain rad23, active compounds read low 1.02 | S. cerevisiae deletion strains, locus YEL061C, strain CIN8 (second series), active compounds read low 1.03 | S. cerevisiae deletion strains, locus YEL061C, strain CIN8, active compounds read low 1.01 | S. cerevisiae deletion strains, locus YER015W, strain faa2, active compounds read low 1.01 | S. cerevisiae deletion strains, locus YER016W, strain bim1, active compounds read low 1.01 | S. cerevisiae deletion strains, locus YER110C, active compounds read low 1.04 | S. cerevisiae deletion strains, locus YER111C, strain swi4, active compounds read low 1.02 | S. cerevisiae deletion strains, locus YER155C, strain BEM2 (second series), active compounds read low 0.994 | S. cerevisiae deletion strains, locus YER155C, strain BEM2, active compounds read low 1 | S. cerevisiae deletion strains, locus YER167W, strain BCK2, active compounds read low 1.01 | S. cerevisiae deletion strains, locus YFR010W, strain ubp6, active compounds read low 1.03 | S. cerevisiae deletion strains, locus YGL078C, strain dbp3, active compounds read low 1.02 | S. cerevisiae deletion strains, locus YGL086W, strain mad1, active compounds read low 1 | S. cerevisiae deletion strains, locus YGL167C, strain pmr1, active compounds read low 1.02 | S. cerevisiae deletion strains, locus YGL173C, strain kem1, active compounds read low 1.02 | S. cerevisiae deletion strains, locus YGL227W, strain vid30, active compounds read low 1.01 | S. cerevisiae deletion strains, locus YGL240W, strain doc1, active compounds read low 0.972 | S. cerevisiae deletion strains, locus YGL248W, strain PDE1, active compounds read low 1.01 | S. cerevisiae deletion strains, locus YGL253W, strain hxk2, active compounds read low 1.01 | S. cerevisiae deletion strains, locus YGR078C, strain PAC10, active compounds read low 1.02 | S. cerevisiae deletion strains, locus YGR135W, strain pre9, active compounds read low 1.02 | S. cerevisiae deletion strains, locus YGR252W, strain gcn5, active compounds read low 1.02 | S. cerevisiae deletion strains, locus YHR013C, strain ard1, active compounds read low 1.01 | S. cerevisiae deletion strains, locus YHR027C, strain rpn1, active compounds read low 1 | S. cerevisiae deletion strains, locus YHR030C, strain SLT2, active compounds read low 1.01 | S. cerevisiae deletion strains, locus YHR079C, strain IRE1 (second series), active compounds read low 1.03 | S. cerevisiae deletion strains, locus YHR094C, strain hxt1, active compounds read low 1.03 | S. cerevisiae deletion strains, locus YHR129C, strain ARP1, active compounds read low 1 | S. cerevisiae deletion strains, locus YHR142W, strain chs7, active compounds read low 1.04 | S. cerevisiae deletion strains, locus YHR200W, strain rpn10, active compounds read low 1.02 | S. cerevisiae deletion strains, locus YIL066C, strain RNR3, active compounds read low 1.01 | S. cerevisiae deletion strains, locus YIL073C, strain SPO22, active compounds read low 1.08 | S. cerevisiae deletion strains, locus YIL125W, strain kgd1, active compounds read low 1.02 | S. cerevisiae deletion strains, locus YIR030C, strain dcg1, active compounds read low 1.03 | S. cerevisiae deletion strains, locus YJL092W, strain hpr5, active compounds read low 1.02 | S. cerevisiae deletion strains, locus YJL095W, strain BCK1 (second series), active compounds read low 0.985 | S. cerevisiae deletion strains, locus YJL095W, strain BCK1, active compounds read low 1.01 | S. cerevisiae deletion strains, locus YJL115W, strain asf1, active compounds read low 1.03 | S. cerevisiae deletion strains, locus YJL129C, strain trk1, active compounds read low 1.04 | S. cerevisiae deletion strains, locus YJL134W, strain LCB3, active compounds read low 1.01 | S. cerevisiae deletion strains, locus YJL154C, strain vps35, active compounds read low 1.01 | S. cerevisiae deletion strains, locus YJL164C, strain tpk1, active compounds read low 0.999 | S. cerevisiae deletion strains, locus YJL166W, strain qcr8, active compounds read low 0.996 | S. cerevisiae deletion strains, locus YJL168C, strain set2, active compounds read low 1.02 | S. cerevisiae deletion strains, locus YJL187C, strain SWE1 (second series), active compounds read low 1.01 | S. cerevisiae deletion strains, locus YJL187C, strain SWE1, active compounds read low 0.969 | S. cerevisiae deletion strains, locus YJR043C, strain POL32, active compounds read low 0.999 | S. cerevisiae deletion strains, locus YJR075W, strain HOC1, active compounds read low 1.01 | S. cerevisiae deletion strains, locus YKL009W, strain mrt4, active compounds read low 1.02 | S. cerevisiae deletion strains, locus YKL068W, active compounds read low 1.03 | S. cerevisiae deletion strains, locus YKL085W, strain MDH1 (second series), active compounds read low 1.01 | S. cerevisiae deletion strains, locus YKL085W, strain MDH1, active compounds read low 1.01 | S. cerevisiae deletion strains, locus YKL160W, strain elf1, active compounds read low 1 | S. cerevisiae deletion strains, locus YKL190W, strain CNB1, active compounds read low 1.01 | S. cerevisiae deletion strains, locus YKR001C, strain vps1, active compounds read low 1.03 | S. cerevisiae deletion strains, locus YKR026C, strain gcn3, active compounds read low 1.01 | S. cerevisiae deletion strains, locus YKR091W, strain srl3, active compounds read low 1.01 | S. cerevisiae deletion strains, locus YLL001W, strain dnm1, active compounds read low 1.03 | S. cerevisiae deletion strains, locus YLL026W, active compounds read low 1.01 | S. cerevisiae deletion strains, locus YLL041C, strain sdh2, active compounds read low 0.997 | S. cerevisiae deletion strains, locus YLR027C, strain aat2, active compounds read low 0.975 | S. cerevisiae deletion strains, locus YLR039C, strain RIC1, active compounds read low 1.07 | S. cerevisiae deletion strains, locus YLR058C, strain SHM2, active compounds read low 1.01 | S. cerevisiae deletion strains, locus YLR102C, strain apc9, active compounds read low 1.04 | S. cerevisiae deletion strains, locus YLR221C, strain rsa3, active compounds read low 1.01 | S. cerevisiae deletion strains, locus YLR258W, strain gsy2, active compounds read low 0.983 | S. cerevisiae deletion strains, locus YLR262C, strain YPT6 (second series), active compounds read low 1.05 | S. cerevisiae deletion strains, locus YLR262C, strain YPT6, active compounds read low 1.08 | S. cerevisiae deletion strains, locus YLR268W, strain sec22, active compounds read low 1.03 | S. cerevisiae deletion strains, locus YLR320W, strain mms22, active compounds read low 1.02 | S. cerevisiae deletion strains, locus YLR330W, strain CHS5, active compounds read low 1.01 | S. cerevisiae deletion strains, locus YLR342W, strain FKS1 (second series), active compounds read low 1 | S. cerevisiae deletion strains, locus YLR342W, strain FKS1, active compounds read low 1.01 | S. cerevisiae deletion strains, locus YLR357W, strain rsc2, active compounds read low 1.03 | S. cerevisiae deletion strains, locus YLR370C, strain arc18, active compounds read low 0.979 | S. cerevisiae deletion strains, locus YLR371W, strain rom2, active compounds read low 1.02 | S. cerevisiae deletion strains, locus YLR384C, strain iki3, active compounds read low 1 | S. cerevisiae deletion strains, locus YLR418C, strain cdc73, active compounds read low 1.03 | S. cerevisiae deletion strains, locus YML016C, strain PPZ1, active compounds read low 1.02 | S. cerevisiae deletion strains, locus YML032C, strain rad52, active compounds read low 1.02 | S. cerevisiae deletion strains, locus YML120C, strain ndi1, active compounds read low 1.03 | S. cerevisiae deletion strains, locus YML124C, strain tub3, active compounds read low 1.03 | S. cerevisiae deletion strains, locus YMR058W, strain fet3, active compounds read low 1.02 | S. cerevisiae deletion strains, locus YMR078C, strain ctf18, active compounds read low 1.03 | S. cerevisiae deletion strains, locus YMR125W, strain sto1, active compounds read low 1.01 | S. cerevisiae deletion strains, locus YMR129W, active compounds read low 0.986 | S. cerevisiae deletion strains, locus YMR205C, strain PFK2, active compounds read low 0.974 | S. cerevisiae deletion strains, locus YMR223W, strain ubp8, active compounds read low 1.03 | S. cerevisiae deletion strains, locus YMR231W, strain pep5, active compounds read low 0.988 | S. cerevisiae deletion strains, locus YMR307W, strain GAS1, active compounds read low 0.99 | S. cerevisiae deletion strains, locus YNL067W, strain RPL9B, active compounds read low 1 | S. cerevisiae deletion strains, locus YNL071W, strain lat1, active compounds read low 1.02 | S. cerevisiae deletion strains, locus YNL153C, strain GIM3, active compounds read low 1.01 | S. cerevisiae deletion strains, locus YNL209W, strain ssb2, active compounds read low 1.01 | S. cerevisiae deletion strains, locus YNL233W, strain BNI4, active compounds read low 1.01 | S. cerevisiae deletion strains, locus YNL248C, strain rpa49, active compounds read low 1.02 | S. cerevisiae deletion strains, locus YNL250W, strain rad50, active compounds read low 1.03 | S. cerevisiae deletion strains, locus YNL271C, strain bni1, active compounds read low 1.03 | S. cerevisiae deletion strains, locus YNL298W, strain CLA4, active compounds read low 1.02 | S. cerevisiae deletion strains, locus YNL307C, strain MCK1, active compounds read low 1.05 | S. cerevisiae deletion strains, locus YNL322C, strain KRE1 (second series), active compounds read low 1.02 | S. cerevisiae deletion strains, locus YNR049C, strain mso1, active compounds read low 0.982 | S. cerevisiae deletion strains, locus YNR052C, strain pop2, active compounds read low 1.01 | S. cerevisiae deletion strains, locus YOL012C, strain htz1 1.37 | S. cerevisiae deletion strains, locus YOL147C, strain pex11, active compounds read low 1.03 | S. cerevisiae deletion strains, locus YOR001W, strain rrp6, active compounds read low 0.987 | S. cerevisiae deletion strains, locus YOR061W, strain CKA2, active compounds read low 1.02 | S. cerevisiae deletion strains, locus YOR069W, strain VPS5, active compounds read low 1.01 | S. cerevisiae deletion strains, locus YOR070C, strain gyp1, active compounds read low 1.01 | S. cerevisiae deletion strains, locus YOR080W, strain dia2, active compounds read low 1.02 | S. cerevisiae deletion strains, locus YOR083W, strain WHI5, active compounds read low 1 | S. cerevisiae deletion strains, locus YOR106W, strain vam3, active compounds read low 1.03 | S. cerevisiae deletion strains, locus YOR136W, strain idh2, active compounds read low 1.03 | S. cerevisiae deletion strains, locus YOR144C, strain elg1, active compounds read low 1.03 | S. cerevisiae deletion strains, locus YOR184W, strain ser1, active compounds read low 1.04 | S. cerevisiae deletion strains, locus YOR265W, strain rbl2, active compounds read low 1.01 | S. cerevisiae deletion strains, locus YOR270C, strain vph1, active compounds read low 1.04 | S. cerevisiae deletion strains, locus YOR290C, strain snf2, active compounds read low 0.99 | S. cerevisiae deletion strains, locus YOR316C, strain cot1, active compounds read low 1.04 | S. cerevisiae deletion strains, locus YPL051W, strain arl3, active compounds read low 1.01 | S. cerevisiae deletion strains, locus YPL078C, strain atp4, active compounds read low 1.02 | S. cerevisiae deletion strains, locus YPL106C, strain sse1, active compounds read low 0.995 | S. cerevisiae deletion strains, locus YPL240C, strain hsp82, active compounds read low 0.997 | S. cerevisiae deletion strains, locus YPL241C, strain CIN2, active compounds read low 1.01 | S. cerevisiae deletion strains, locus YPR119W, strain clb2, active compounds read low 1.03 | S. cerevisiae deletion strains, locus YPR141C, strain kar3, active compounds read low 1.04 | S. cerevisiae deletion strains, locus YPR163C, strain tif3, active compounds read low 1.04 | S. cerevisiae deletion strains, locus YPR167C, strain met16, active compounds read low 1.02 | S. cerevisiae deletion strains, strain wtn01, active compounds read low 1.04 | S. cerevisiae strains, strain wild type, active compounds read low 1.02
